Data published in PubChem BioAssay (NCI).
This is part of a sample that, as a whole, favours compounds with a hit. Of some 79,000 tested, about 15% had one in any assay. Cut-off read from the data, not from the text of the source: active = growth inhibition above about 70%; inactive = the rest.

Columns and labels:
[1] = NCI Yeast Anticancer Drug Screen. Data for the rad50 strain (AID 155);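 note: 0% = growth of vehicle-only cultures of the same strain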; conditions: S. cerevisiae rad50 strain growth inhibition; at 50.0 µM; stronger effect = higher value
Method in brief: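 Vehicle-treated cultures provide the reference for the growth inhibition reported for compound-exposed, repair-deficient yeast.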

[2] = NCI Yeast Anticancer Drug Screen. Data for the mec2-1 strain (AID 157); conditions: S. cerevisiae mec2-1 strain, at 50.0 µM, stronger effect = higher value
Method in brief: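 mec2-1 yeast strain, carrying an alteration in DNA damage repair or cell cycle control, was exposed to compounds; growth inhibition was measured relative to vehicle-treated controls.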

[3] = NCI Yeast Anticancer Drug Screen. Data for the sgs1 mgt1 strain (AID 161);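 note: 0% = growth of cultures given vehicle only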; conditions: S. cerevisiae sgs1 mgt1 strain, at 50.0 µM, stronger effect = higher value
Method in brief: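 Yeast cells carrying a defined DNA-repair defect were exposed to test compounds. Growth inhibition was measured relative to vehicle-treated controls.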

[4] = NCI Yeast Anticancer Drug Screen. Data for the cln2 rad14 strain (AID 165);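 note: 0% = growth equal to vehicle treated cultures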; conditions: S. cerevisiae cln2 rad14 strain, at 50.0 µM, stronger effect = higher value
Method in brief: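 Yeast carrying cln2 and rad14 alterations (cell cycle control and DNA damage repair) were exposed to compounds. Growth inhibition was measured against vehicle-treated controls.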

[5] = NCI Yeast Anticancer Drug Screen. Data for the bub3 strain (AID 167); conditions: S. cerevisiae bub3 mutant strain, at 50.0 µM, stronger effect = higher value
Method in brief: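 Mutant yeast screening strain plus compound; vehicle-treated cultures serve as the 0% inhibition reference.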

[6] = NCI Yeast Anticancer Drug Screen. Data for the mlh1 rad18 strain (AID 175); conditions: S. cerevisiae mlh1 rad18 strain growth inhibition; at 50.0 µM; stronger effect = higher value
Method in brief: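 Growth inhibition of the yeast strain was measured after compound exposure and expressed relative to vehicle-treated controls. The strain carries defined defects in DNA damage repair.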

Measured: growth inhibition

O=[N+]([O-])c1ccc(N/N=C/c2ccccc2O)c([N+](=O)[O-])c1
inactive: [1] 5.05% | [2] 20.5% | [3] 4.8% | [4] -6.8% | [5] 1.05% | [6] 4.2%

CCOC(=O)C(NC(C)=O)C(O)c1ccc(C(C)C)cc1 (configuration not stated)
inactive: [1] 10.8% | [2] 4.4% | [3] 8.45% | [4] -33.7% | [5] 14.8% | [6] 14.7%

CCCc1sc(NC(C)=O)nc1-c1ccccc1
inactive: [1] 1.2% | [2] 5.85% | [3] 15.2% | [4] 29.3% | [5] -9.7% | [6] 10.2%

ClCCOCc1ccc(Cl)c(Cl)c1
inactive: [1] 8.8% | [2] -16.9% | [3] 6.15% | [4] -13.5% | [5] -18% | [6] 9%

CN(CC(=O)O)Cc1ccccc1
inactive: [1] 9.5% | [2] 19.4% | [3] 10.5% | [4] -13.9% | [5] 9.35% | [6] 3.3%

CN1c2ccccc2SC1(C)CCC(=O)O (configuration not stated)
inactive: [1] 21.5% | [2] 35.9% | [3] 37.6% | [4] 6% | [5] 29.6% | [6] 7.65%

CSc1cc(C)n2nnnc2n1
inactive: [1] 1.25% | [2] -11.9% | [3] -3.2% | [4] -27.2% | [5] -3.75% | [6] -0.3%

Cc1nc(N)sc1C(=O)/C=C/c1ccc([N+](=O)[O-])cc1
inactive: [1] 16.2% | [2] -2.6% | [3] -15.7% | [4] 20.8% | [5] 15.1% | [6] 9.45%

CCOC(=O)NC(=O)c1cn(CCCCCOC(=O)NCCCCCCNC(=O)OCCCCCn2cc(C(=O)NC(=O)OCC)c(=O)[nH]c2=O)c(=O)[nH]c1=O
inactive: [1] 20.6% | [2] 13.2% | [3] 12.6% | [4] 21.9% | [5] 6.7% | [6] 24.1%

O=C(c1ccccc1)c1cccc2c1ccc1ccccc12
inactive: [1] 13.4% | [2] 38.9% | [3] 38.3% | [4] 17% | [5] 23.4% | [6] 32.5%

CCOC(=O)C(CCC#N)(NC(C)=O)C(=O)OCC
inactive: [1] 1.4% | [2] -2.35% | [3] 7.4% | [4] -25.3% | [5] 1.7% | [6] -20.9%

Cc1cccc2c1NC(=O)C2=O
inactive: [1] 21.6% | [2] 8.4% | [3] -2.8% | [4] 15.7% | [5] -0.65% | [6] 13.5%

C/C(=C\CC1C(=O)N(c2ccccc2)N(c2ccccc2)C1=O)CO
inactive: [1] -10.9% | [2] -32.2% | [3] -29.9% | [4] -18.2% | [5] -28.6% | [6] -11.9%

COc1ccc(OC)c(NC(=O)C2=C(C)NC(C)=C(C(=O)Nc3cc(OC)ccc3OC)C2c2cccc([N+](=O)[O-])c2)c1
inactive: [1] 1.05% | [2] 8.65% | [3] 1.9% | [4] -9.3% | [5] 7.5% | [6] 4.25%

COCC(=O)Oc1ccc[nH]c1=O
inactive: [1] 1.55% | [2] 2.6% | [3] 7.85% | [4] -17.1% | [5] -7.25% | [6] 22.2%

NC1=NC(c2ccccc2)C2=C(N1)C(=O)N(c1ccc(Br)cc1)C2 (configuration not stated)
inactive: [1] 43.3% | [2] -7.75% | [3] -2.45% | [4] -12.3% | [5] 7.7% | [6] -2.65%

COC(=O)c1cc(C(=O)OC)c2c3[nH]cnc3ncn2c1=O
inactive: [1] 24.4% | [2] 9.85% | [3] 15.9% | [4] 18.6% | [5] 3.65% | [6] 21.4%

NNC(=S)NC1CCCCC1
inactive: [1] 29.8% | [2] -4.45% | [3] 29.8% | [4] 12.2% | [5] 16.9% | [6] 36%

N/C(=N/N=C/C1CCCCC1)NO
inactive: [1] 0.95% | [2] -9.25% | [3] -24.1% | [4] 3.4% | [5] -13.9% | [6] 13.6%

CCCC(O)CNCC1CCC2CCc3cccc1c32 (configuration not stated)
inactive: [1] -2.9% | [2] 5.8% | [3] 4.5% | [4] 2.05% | [5] 20.4% | [6] 18.9%

CN1CCC2(C1)C1CC3CC(C1)CC2C3 (configuration not stated)
inactive: [1] 1.2% | [2] -13.9% | [3] -8.5% | [4] -7.3% | [5] 3.4% | [6] -9.35%

O=CNC1(CO)CCCCC1
inactive: [1] -2.4% | [2] -3.4% | [3] -7.05% | [4] -38.8% | [5] -18.1% | [6] 7.9%

O=C(O)c1ccc(O)c([N+](=O)[O-])c1
inactive: [1] 8.2% | [2] -33.5% | [3] 6.5% | [4] 9% | [5] 6.85% | [6] 27.2%

O=P(c1ccccc1)(c1ccccc1)C(O)c1ccc(F)cc1 (configuration not stated)
inactive: [1] -11.6% | [2] -14.7% | [3] 7.4% | [4] 2.1% | [5] 1.4% | [6] -7.25%

Nc1ccnc(=O)[nH]1
inactive: [1] -3.5% | [2] -11.7% | [3] -18.8% | [4] -20.8% | [5] 3.3% | [6] -36.8%

C#CCOC(=O)c1ccc(OC(C)=O)cc1
inactive: [1] -3.45% | [2] 1.45% | [3] 10.1% | [4] 3.45% | [5] 14.2% | [6] -1.65%

NC(Cc1ccccc1CP(=O)(O)O)C(=O)O (configuration not stated)
inactive: [1] -46.8% | [2] -41.1% | [3] -16.4% | [4] -4.9% | [5] -29.9% | [6] -44.2%

COC(=O)C1(C(C(=O)c2ccccc2)c2ccccc2)NC(=S)NC(=O)C1C#N (configuration not stated)
inactive: [1] -14.4% | [2] 10.2% | [3] -19.9% | [4] 6.25% | [5] -15.4% | [6] -9.7%

CCOC(=O)C(=CN1CCCCCC1)C(=O)OCC
inactive: [1] 19.8% | [2] 13.2% | [3] 13.2% | [4] 6.1% | [5] -0.25% | [6] 32.5%

CN1COc2c(ccc3c4c(ccc23)CN(C)CO4)C1
inactive: [1] 3.15% | [2] 17.9% | [3] 16.6% | [4] -47% | [5] 1.75% | [6] 35.4%

COC(=O)Cc1nc2ccccc2o1
inactive: [1] 36.1% | [2] 9% | [3] 20.9% | [4] 37.9% | [5] 59.2% | [6] 31.5%

COc1ccc(N)nn1
inactive: [1] 1.6% | [2] -6.9% | [3] -9.15% | [4] 7.5% | [5] 4.75% | [6] -10.2%

O=C(/C=C(/Nc1ccccc1)c1ccccc1)c1ccccc1
inactive: [1] 7.3% | [2] 11.4% | [3] 8.9% | [4] 35.5% | [5] 15.9% | [6] 34.2%

CCOC(=O)c1ccccc1OCc1ccccc1
inactive: [1] 13.3% | [2] 15.2% | [3] 5.75% | [4] -5.9% | [5] 51.8% | [6] 14.9%

COc1ccc(C(=O)C2CCC(C(=O)O)C2)cc1 (configuration not stated)
inactive: [1] -25.4% | [2] -27.9% | [3] -5.35% | [4] -6.35% | [5] -21.9% | [6] -13.2%

NC(=O)CNC(=O)C(CO)NC(=O)OCc1ccccc1 (configuration not stated)
inactive: [1] 2.35% | [2] -10% | [3] 10.7% | [4] -6.2% | [5] -11.1% | [6] 0.3%

Fc1ccccc1C(Nc1nc2ccccc2s1)Nc1nc2ccccc2s1
inactive: [1] 13.4% | [2] 6.05% | [3] -7.3% | [4] -0.3% | [5] -3.15% | [6] 1.35%

O=C(CCl)Nc1ccc(O)c2ccccc12
inactive: [1] 14.8% | [2] 4.65% | [3] 7.45% | [4] 9.95% | [5] 5.85% | [6] 36.8%

O=NN(CCCl)C(=O)NC1CCC(O)CC1 (configuration not stated)
inactive: [1] -16.9% | [2] -10.8% | [3] -24% | [4] 13.2% | [5] -4.2% | [6] -4.2%

COc1cc(O)c(C(C)=O)c(OC)c1
inactive: [1] -8.25% | [2] -12.8% | [3] -10.1% | [4] -31.1% | [5] -0.2% | [6] -2.05%

CSCCC(NC(=O)CCCOc1ccc(Cl)cc1C)C(=O)O (configuration not stated)
inactive: [1] 1.8% | [2] -12% | [3] 3.85% | [4] -29.9% | [5] -0.9% | [6] -5.25%

Cc1nc(N(CCO)CCO)c2sc(=S)n(-c3ccccc3)c2n1
inactive: [1] -35.5% | [2] -16.4% | [3] -43.9% | [4] -13.7% | [5] -14.2% | [6] -45.8%
